This passage reports Potency results from PubChem BioAssay (Tox21).

A short description of assay [1]: Nuclear factor erythroid 2-related factor 2/antioxidant responsive element (Nrf2/ARE) small molecule agonists: qHTS cell viability counter screen in human keratinocytes (AID 1919968; active means well fitted curve in the direction sought with a large enough effect in the repeat runs; an effect the other way counts as inactive or inconclusive; further: nearly all actives have a fitted effect of over 55% in size). The gist of the method:
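CellTiter-Fluor fluorescence, read 1 h after reagent, gave viability in the same wells as the ARE-luciferase assay. KeratinoSens cells (1,500/well) had 23 h compound exposure at 37 C/5% CO2 following 5 h plating.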
(In general: Quantitative high-throughput screening tests each substance at several concentrations.)

Assay [2] in a line: Nuclear factor erythroid 2-related factor 2/antioxidant responsive element (Nrf2/ARE) small molecule agonists: luciferase reporter gene qHTS assay in human keratinocytes (AID 1919969). Further: nearly all actives have a fitted effect of over 35% in size. A general note: In a reporter assay the amount or activity of a reporter protein is the signal.
The target of assay [3] is Gonadotropin-releasing hormone receptor (Homo sapiens) (UniProt P30968). Description: Human gonadotropin-releasing hormone receptor (GnRHR) small molecule agonists, calcium flux assay in GnRHR-HEK293 cells (AID 1920063). Further: nearly all actives have a fitted effect of over 35% in size. The gist of the method:
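Agonist mode: compounds at 15 concentrations, in triplicate, went onto calcium dye-loaded GnRHR-HEK293 cells. Intracellular calcium was then followed as 480/540 nm fluorescence at 1 s intervals over 3 min.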

The target in assay [4] is KiSS-1 receptor (Homo sapiens) (UniProt Q969F8). Kind of assay: Human kisspeptin (KISS1R) small molecule agonists, calcium flux assay in KISS1R-HEK293 cells (AID 1920064; active means well fitted curve in the direction sought with a large enough effect in the repeat runs; an effect the other way counts as inactive or inconclusive). The gist of the method:
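Agonist mode: intracellular calcium rise tracked at 1 s intervals over 3 min (480/540 nm) immediately after compound addition to dye-loaded KISS1R-HEK293 stable cells. Each compound tested at 15 concentrations in triplicate.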
A general note: Calcium assays in cells follow changes in intracellular calcium, usually with a dye or a luminescent sensor.

Assay [5] in a line: G protein-coupled receptor (GPCR) small molecule agonists, calcium flux assay: HEK293 wild type cell line counter screen (AID 1920065). A digest of the protocol: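 Calcium flux counter screen: compound added in agonist mode at 15 concentrations in triplicate to dye-loaded parental HEK293 cells. Fluorescence (480/540) read kinetically for 3 min; ATP served as positive control.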

Assay [6] in a line: p53 small molecule agonists, cell-based qHTS assay with human liver microsomes (AID 1963577). A digest of the protocol: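 Fluorescence of the beta-lactamase reporter in p53RE-bla cells, detected with LiveBLAzer substrate (2 h, room temperature, dark), served as the read-out after 16 h compound exposure at 37 C with human liver microsomes and NADPH, each 0.5 mg/mL final.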
Assay [7] can be described thus: p53 small molecule agonists, cell-based qHTS assay with rat liver microsomes (AID 1963578). A digest of the protocol: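 Cells carrying a p53 response element–beta-lactamase reporter were plated and rested 5 h, then dosed with compound in DMSO plus rat liver microsomes and NADPH, each at 0.5 mg/mL final. After 16 h at 37 C, LiveBLAzer substrate was added for 2 h.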

Assay [8] can be described thus: p53 small molecule agonists, cell-based qHTS assay with human liver microsomes: qHTS cell viability counter screen (AID 1963579). Further: nearly all actives have a fitted effect of over 45% in size. A digest of the protocol:
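Cytotoxicity counter screen: p53RE-bla, 4,000 cells/well; 5 h settle, 37 C/5% CO2; cpd + HLM 0.5 mg/mL + NADPH 0.5 mg/mL (final); 16 h, 37 C; CellTiter-Glo, 30 min RT, luminescence.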

A short description of assay [9]: p53 small molecule agonists, cell-based qHTS assay with rat liver microsomes: qHTS cell viability counter screen (AID 1963580). Further: nearly all actives have a fitted effect of over 45% in size. The gist of the method:
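Cytotoxicity counter screen: intracellular ATP measured by CellTiter-Glo luminescence in the same wells as the beta-lactamase reporter read, on HCT-116 p53RE-bla cells exposed 16 h at 37 C to compounds with rat liver microsomes and NADPH, each 0.5 mg/mL final.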

A short description of assay [10]: p53 small molecule agonists, cell-based qHTS assay: qHTS cell viability counter screen (AID 1963581). Further: nearly all actives have a fitted effect of over 45% in size. A digest of the protocol:
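Counter screen read by CellTiter-Glo luminescence (ATP content, 30 min at room temperature), run in the same wells as the beta-lactamase reporter read. HCT-116 p53RE-bla cells saw compounds for 16 h at 37 C.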

A short description of assay [11]: p53 small molecule agonists, cell-based qHTS assay (AID 1963582; active means well fitted activation curve with a large enough effect in the signal ratio in the repeat runs, not every such curve was filed as active; the % refers to the signal ratio). A digest of the protocol: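 Read-out is beta-lactamase FRET fluorescence after 2 h at room temperature with LiveBLAzer B/G substrate. p53 response element-bla cells were treated 16 h at 37 C with compounds in DMSO, added 5 h after seeding.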
The target of assay [12] is 5-hydroxytryptamine receptor 2A (Homo sapiens) (UniProt P28223). Description: 5-hydroxytryptamine receptor 2A (HTR2A) small molecule antagonists, cell-based qHTS assay (AID 1963586). Further: nearly all actives have a fitted effect of over 45% in size. Further: potency means the concentration at half of the fitted maximal effect. The gist of the method:
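CHO cells stably expressing human HTR2A were plated for 18 h at 37 C, then loaded with calcium dye for 1 h. Compounds were preincubated 5 min at room temperature before DOI (4 nM solution) was added. Kinetic fluorescence was read for 3 min.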

Assay [13] has the same target. Kind of assay: 5-hydroxytryptamine receptor 2A (HTR2A) small molecule agonists, cell-based qHTS assay (AID 1963587). Further: nearly all actives have a fitted effect of over 30% in size. The gist of the method: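 CHO cells stably expressing human HTR2A, plated 18 h, loaded with calcium dye 1 h at 37 C. Agonist mode: compounds added and intracellular calcium fluorescence recorded kinetically for 2 min at 1 sec intervals.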
The target in assay [14] is Muscarinic acetylcholine receptor M1 (Homo sapiens) (UniProt P11229). Kind of assay: Cholinergic receptor muscarinic 1 (CHRM1) small molecule antagonists, cell-based qHTS assay (AID 1963588). Further: nearly all actives have a fitted effect of over 40% in size. The gist of the method: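 Compounds were tested at 15 concentrations in three independent runs. Dye-loaded CHRM1-CHO cells were exposed 5 min at room temperature before stimulation by acetylcholine added at 50nM. Intracellular calcium was read kinetically on FDSS for 3 min.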

The target is the same in assay [15]. Kind of assay: Cholinergic receptor muscarinic 1 (CHRM1) small molecule agonists, cell-based qHTS assay (AID 1963589). Further: nearly all actives have a fitted effect of over 35% in size. The gist of the method:
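Agonist-mode calcium-flux screen: compounds at 15 concentrations, three independent runs, were pin-transferred onto dye-loaded human CHRM1-CHO cells. Fluorescence was then recorded kinetically every second over minutes.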

The nature of assay [16]: cAMP Responsive Elements (CRE) small molecule agonists, cell-based qHTS assay (AID 1963590). A digest of the protocol: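 Agonist mode: compound added to CRE-bla HEK 293T cells (2,000/well, 18 h after plating) for 3 h at 37 C/5% CO2. Reporter activity detected via FRET beta-lactamase substrate, 2 h room-temperature loading.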
Assay [17] can be described thus: cAMP Responsive Elements (CRE) small molecule antagonists, cell-based qHTS assay (AID 1963591; active means well fitted inhibition curve with a large enough effect in the signal ratio in the repeat runs, not every such curve was filed as active; the % refers to the signal ratio). A digest of the protocol: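 Antagonist mode: compounds are added alongside the adenylyl cyclase activator NKH477 (0.25 uM final) to CRE-bla HEK293T cells for 3 h. LiveBLAzer FRET substrate, 2 h at room temperature, reports bla expression.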
The target in assay [18] is D(2) dopamine receptor (Homo sapiens) (UniProt P14416). Kind of assay: Dopamine D2 receptor (DRD2) small molecule antagonists, cell-based qHTS assay (AID 1963595; active means well fitted inhibition curve with a large enough effect in the signal ratio in the repeat runs, with a control signal flat; the % refers to the signal ratio). A digest of the protocol: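 Human DRD2 antagonist qHTS measuring cAMP by HTRF. The cells are exposed to compound for 10 min, then to NKH477 (200 nM) and quinpirole (12 nM) for 30 min at RT, with Ro20-1724 (0.1 mM) present throughout.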

Assay [19] has as its target Beta-2 adrenergic receptor (Homo sapiens) (UniProt P07550). Description: Adrenergic beta2 receptor (ADRB2) small molecule antagonists, cell-based qHTS assay (AID 1963592). Further: series mostly up to about 92 µM; nearly all actives have a fitted effect of over 50% in size. A digest of the protocol:
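Assay format: CHO-ADRB2 cells, 18-20hr seeding at 37C/5% CO2, then compound plus 1nM isoproterenol agonist mix for 0.5hr RT. Homogeneous time-resolved fluorescence cAMP detection after 1hr, expressed as 665/615 nm ratio.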

Assay [20] deals with D(2) dopamine receptor (Homo sapiens) (UniProt P14416). Kind of assay: Dopamine D2 receptor (DRD2) small molecule agonists, cell-based qHTS assay (AID 1963594). Further: nearly all actives have a fitted effect of over 35% in size. The gist of the method:
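HEK293 cells stably expressing human DRD2, pre-treated with PDE inhibitor Ro20-1724 (0.1 mM final) and compound 10 min at room temperature, then stimulated with NKH477 (200nM […]) for 30 min. cAMP read by HTRF (665/620 nm).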

Unmarked numbers belong to inactive results. Results filed as inconclusive are left out. Calls of active or inactive are those of the source. Unless noted, the call rests on the fitted dose curve.

Sequence of KiSS-1 receptor (Homo sapiens) (Q969F8 whole entry, looked up): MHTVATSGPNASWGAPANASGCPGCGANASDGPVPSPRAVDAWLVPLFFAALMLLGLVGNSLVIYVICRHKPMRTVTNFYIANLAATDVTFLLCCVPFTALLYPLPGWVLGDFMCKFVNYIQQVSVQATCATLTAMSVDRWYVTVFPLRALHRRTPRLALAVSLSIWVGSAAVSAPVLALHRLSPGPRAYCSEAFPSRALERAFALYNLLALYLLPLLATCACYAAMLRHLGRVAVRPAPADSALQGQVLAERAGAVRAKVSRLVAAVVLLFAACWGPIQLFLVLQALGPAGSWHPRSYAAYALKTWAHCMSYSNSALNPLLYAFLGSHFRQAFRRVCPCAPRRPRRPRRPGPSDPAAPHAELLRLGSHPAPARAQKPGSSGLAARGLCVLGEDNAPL
Sequence of 5-hydroxytryptamine receptor 2A (Homo sapiens) (P28223 whole entry, looked up): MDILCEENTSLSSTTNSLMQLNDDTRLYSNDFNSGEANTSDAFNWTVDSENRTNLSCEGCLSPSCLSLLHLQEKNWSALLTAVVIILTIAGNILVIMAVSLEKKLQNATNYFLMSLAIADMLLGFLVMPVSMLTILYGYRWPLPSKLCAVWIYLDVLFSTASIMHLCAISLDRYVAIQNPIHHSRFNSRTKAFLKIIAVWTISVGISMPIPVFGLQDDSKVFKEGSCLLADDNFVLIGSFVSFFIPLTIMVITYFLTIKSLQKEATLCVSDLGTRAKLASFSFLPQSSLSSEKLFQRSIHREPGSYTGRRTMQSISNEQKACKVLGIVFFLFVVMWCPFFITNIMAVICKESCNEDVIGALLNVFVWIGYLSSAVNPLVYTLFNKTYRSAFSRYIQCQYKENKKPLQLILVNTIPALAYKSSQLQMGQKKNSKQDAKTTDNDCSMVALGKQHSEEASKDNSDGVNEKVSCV
Sequence of Muscarinic acetylcholine receptor M1 (Homo sapiens) (P11229 whole entry, looked up): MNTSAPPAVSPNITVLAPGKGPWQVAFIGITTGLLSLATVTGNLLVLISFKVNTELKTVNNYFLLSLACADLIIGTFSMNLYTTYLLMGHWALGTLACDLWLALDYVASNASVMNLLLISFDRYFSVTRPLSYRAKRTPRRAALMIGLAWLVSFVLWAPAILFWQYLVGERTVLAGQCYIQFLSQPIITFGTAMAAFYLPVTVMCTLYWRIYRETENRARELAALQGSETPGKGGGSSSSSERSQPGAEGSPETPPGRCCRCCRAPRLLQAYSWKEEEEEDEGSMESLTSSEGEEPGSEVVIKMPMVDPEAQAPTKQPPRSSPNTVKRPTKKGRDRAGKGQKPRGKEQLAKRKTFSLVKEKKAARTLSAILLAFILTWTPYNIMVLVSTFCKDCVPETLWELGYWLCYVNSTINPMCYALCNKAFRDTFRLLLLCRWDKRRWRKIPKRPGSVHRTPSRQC
Sequence of Gonadotropin-releasing hormone receptor (Homo sapiens) (P30968 whole entry, looked up): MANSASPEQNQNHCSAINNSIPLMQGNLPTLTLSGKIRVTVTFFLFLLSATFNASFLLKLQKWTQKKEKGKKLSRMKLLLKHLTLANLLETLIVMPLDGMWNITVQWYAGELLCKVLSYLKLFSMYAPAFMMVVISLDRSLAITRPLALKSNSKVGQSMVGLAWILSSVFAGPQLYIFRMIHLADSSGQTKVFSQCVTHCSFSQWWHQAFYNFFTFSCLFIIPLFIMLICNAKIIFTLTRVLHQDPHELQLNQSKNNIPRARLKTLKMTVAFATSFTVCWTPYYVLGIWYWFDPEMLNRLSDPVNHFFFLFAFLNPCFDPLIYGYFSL
Sequence of Beta-2 adrenergic receptor (Homo sapiens) (P07550 whole entry, looked up): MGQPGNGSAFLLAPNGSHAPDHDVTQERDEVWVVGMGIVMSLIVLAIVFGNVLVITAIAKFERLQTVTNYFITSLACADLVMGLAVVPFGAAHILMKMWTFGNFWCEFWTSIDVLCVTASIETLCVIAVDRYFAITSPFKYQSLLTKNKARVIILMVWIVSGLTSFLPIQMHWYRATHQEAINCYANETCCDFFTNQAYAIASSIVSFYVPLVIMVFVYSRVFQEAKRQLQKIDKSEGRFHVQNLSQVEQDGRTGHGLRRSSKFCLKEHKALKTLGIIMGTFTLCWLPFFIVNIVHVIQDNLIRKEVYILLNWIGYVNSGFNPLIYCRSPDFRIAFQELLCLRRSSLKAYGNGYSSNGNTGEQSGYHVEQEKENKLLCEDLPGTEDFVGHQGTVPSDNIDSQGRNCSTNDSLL
Sequence of D(2) dopamine receptor (Homo sapiens) (P14416 whole entry, looked up): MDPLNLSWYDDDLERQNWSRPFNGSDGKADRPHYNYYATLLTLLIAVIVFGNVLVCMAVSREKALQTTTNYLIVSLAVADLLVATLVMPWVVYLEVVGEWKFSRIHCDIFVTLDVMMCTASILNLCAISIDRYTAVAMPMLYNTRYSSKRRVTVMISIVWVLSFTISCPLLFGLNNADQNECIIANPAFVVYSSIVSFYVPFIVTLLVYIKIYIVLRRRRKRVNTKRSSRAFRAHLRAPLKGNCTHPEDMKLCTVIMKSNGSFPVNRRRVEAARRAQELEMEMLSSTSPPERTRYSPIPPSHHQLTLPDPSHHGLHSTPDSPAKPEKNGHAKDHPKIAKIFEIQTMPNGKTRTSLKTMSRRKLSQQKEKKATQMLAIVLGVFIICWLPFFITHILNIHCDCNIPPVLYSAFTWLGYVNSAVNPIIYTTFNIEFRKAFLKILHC

For `CCOCCC(=O)OCC`, the Potency entry in assay [1], in assay [2], in assay [3], in assay [4], in assay [5] and in [6] was “inactive” in each case. Moreover, the Potency result in assay [7], in assay [8], in assay [9], in assay [10], in [11] and in assay [12] was “inactive” throughout. The Potency result in [13], in assay [14], in assay [15], in assay [16], in [17] and in assay [18] was “inactive” throughout.

`O=C1CCC(=O)O1`: the Potency result in [1], in assay [2], in assay [3], in [4], in assay [5] and in assay [6] was “inactive” in each case. Moreover, the Potency result in assay [7], in assay [8], in assay [9], in [10], in assay [11] and in assay [12] was “inactive” throughout. Moreover, the Potency result in assay [13], in [14], in assay [15], in assay [17], in [19] and in assay [20] was “inactive” throughout. Further, in assay [18], the Potency result is “inactive”.

Turning to `CCCCCCCCS`, the Potency entry in assay [1], in assay [2], in assay [3], in assay [4], in assay [5] and in assay [6] was “inactive” throughout. The Potency entry in assay [7], in assay [8], in assay [9], in [10], in [11] and in [12] was “inactive” throughout. Moreover, the Potency result in assay [13], in [14], in assay [15], in assay [16], in assay [20] and in assay [18] was “inactive” throughout.

Regarding `CC/C=C\CCOC(=O)CC`, the Potency entry in assay [1], in assay [2], in [3], in [4], in assay [5] and in assay [6] was “inactive” in each case. Also, the Potency entry in assay [7], in assay [8], in assay [9], in [10], in assay [11] and in assay [12] was “inactive” throughout. The Potency entry in [13], in assay [14], in [15], in assay [16], in [19] and in assay [18] was “inactive” throughout.

Take `OCCN1CCN(CCCN2c3ccccc3C=Cc3ccccc32)CC1`: the Potency result in [1], in [2], in [3], in assay [4], in assay [5] and in [6] was “inactive” each time. For the same compound, the Potency entry in [7], in assay [8], in [9], in assay [10], in assay [11] and in assay [13] was “inactive” each time. Moreover, the Potency entry in [14], in assay [15], in assay [16], in assay [19] and in assay [20] was “inactive” each time. Moreover, the Potency in [12] was 16.3 µM (active).

Turning to `CCSC(=O)N(CC(C)C)CC(C)C`, the Potency result in [1], in assay [2], in [3], in [4], in [5] and in assay [6] was “inactive” in each case. Moreover, the Potency result in [7], in [8], in [9], in [10], in [11] and in assay [12] was “inactive” in each case. In addition, the Potency result in [13], in assay [14], in assay [15], in assay [17], in assay [19] and in [20] was “inactive” throughout. In addition, the Potency entry in assay [18] is “inactive”.

As to `C=C(C)C(=O)NCCCN(C)C`, the Potency result in assay [1], in assay [2], in assay [3], in assay [4], in assay [5] and in assay [6] was “inactive” in each case. Moreover, the Potency result in assay [7], in assay [8], in assay [9], in assay [10], in [11] and in assay [12] was “inactive” in each case. Besides, the Potency entry in assay [13], in assay [14], in [15], in assay [16], in assay [19] and in assay [20] was “inactive” throughout. Besides, in assay [18], the Potency result was “inactive”.

As for `O=Cc1ccc(Cl)c(Cl)c1`, the Potency result in assay [1], in assay [2], in assay [3], in assay [4], in assay [5] and in assay [6] was “inactive” in each case. The Potency entry in assay [7], in [8], in assay [9], in [10], in [11] and in [12] was “inactive” throughout. Besides, the Potency result in assay [13], in assay [14], in assay [15], in assay [16], in assay [19] and in assay [20] was “inactive” in each case. Moreover, the Potency entry in assay [18] was “inactive”.
